Reference: the supplement of paper PMC11732987, “Enantioselective OTUD7B fragment discovery through chemoproteomics screening and high-throughput optimisation” (Communications Chemistry, 2025)

How the values were obtained:
Experiment in all cases: log2 ratio of Biotin-Ahx-Ub-VS probe labelling (fragment/DMSO); higher = less target engagement (more negative = stronger competition), active = hit call of the paper (q ≤ 0.05, log2 ratio ≤ -1)
Conditions in all cases: compound concentration: 200 uM; treatment time: 3 h
USP34 = USP34 (UniProt Q70CQ2)
How it was run: (§1)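 Each value is an average log2 ratio of fragment to vehicle, tested by unpaired t-test. The underlying Spectronaut label-free quantities were global-median-normalised, and only proteins with ≥2 unique peptides were included. Triplicate HEK293T lysate samples (495 µg) were exposed to fragment at 200 µM or vehicle for 3 h, then to Biotin-Ahx-Ub-VS at 0.5 µM final for 1 h, before NeutrAvidin enrichment of labelled DUBs, LysC and trypsin digestion, and diaPASEF LC-MS/MS.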

USP36 = target: T1, USP36 (UniProt Q9P275)
T1 sequence (whole entry): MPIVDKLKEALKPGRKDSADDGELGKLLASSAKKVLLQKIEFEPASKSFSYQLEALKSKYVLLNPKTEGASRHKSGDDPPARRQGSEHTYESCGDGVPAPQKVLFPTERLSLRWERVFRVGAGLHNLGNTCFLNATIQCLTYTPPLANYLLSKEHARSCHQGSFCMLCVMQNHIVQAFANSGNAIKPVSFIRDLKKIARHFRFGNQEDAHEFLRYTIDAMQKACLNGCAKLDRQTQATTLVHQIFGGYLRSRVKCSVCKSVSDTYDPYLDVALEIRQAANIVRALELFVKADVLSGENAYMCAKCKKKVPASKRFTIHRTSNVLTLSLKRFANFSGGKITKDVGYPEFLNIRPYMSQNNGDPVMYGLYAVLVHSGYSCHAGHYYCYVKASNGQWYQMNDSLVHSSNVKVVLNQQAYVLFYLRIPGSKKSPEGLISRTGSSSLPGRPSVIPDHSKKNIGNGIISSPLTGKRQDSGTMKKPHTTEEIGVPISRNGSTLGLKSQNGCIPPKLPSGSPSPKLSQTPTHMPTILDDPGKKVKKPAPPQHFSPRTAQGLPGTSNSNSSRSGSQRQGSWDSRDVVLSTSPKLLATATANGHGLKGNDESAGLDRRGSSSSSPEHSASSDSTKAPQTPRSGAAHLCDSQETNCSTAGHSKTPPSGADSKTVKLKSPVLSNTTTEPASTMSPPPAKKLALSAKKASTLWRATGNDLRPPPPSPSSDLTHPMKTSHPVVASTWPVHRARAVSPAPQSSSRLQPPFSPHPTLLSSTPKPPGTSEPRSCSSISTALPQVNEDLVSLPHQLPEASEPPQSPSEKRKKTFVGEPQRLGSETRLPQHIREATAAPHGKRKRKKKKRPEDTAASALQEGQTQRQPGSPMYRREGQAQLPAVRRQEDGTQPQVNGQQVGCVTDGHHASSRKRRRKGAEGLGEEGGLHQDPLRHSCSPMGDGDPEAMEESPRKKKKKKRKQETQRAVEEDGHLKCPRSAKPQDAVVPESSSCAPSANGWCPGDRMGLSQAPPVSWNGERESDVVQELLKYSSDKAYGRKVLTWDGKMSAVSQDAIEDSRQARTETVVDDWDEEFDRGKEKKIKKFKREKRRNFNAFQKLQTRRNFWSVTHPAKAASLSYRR
How it was run: as §1

USP38 = target: T2, USP38 (UniProt Q8NB14)
T2 sequence (whole entry): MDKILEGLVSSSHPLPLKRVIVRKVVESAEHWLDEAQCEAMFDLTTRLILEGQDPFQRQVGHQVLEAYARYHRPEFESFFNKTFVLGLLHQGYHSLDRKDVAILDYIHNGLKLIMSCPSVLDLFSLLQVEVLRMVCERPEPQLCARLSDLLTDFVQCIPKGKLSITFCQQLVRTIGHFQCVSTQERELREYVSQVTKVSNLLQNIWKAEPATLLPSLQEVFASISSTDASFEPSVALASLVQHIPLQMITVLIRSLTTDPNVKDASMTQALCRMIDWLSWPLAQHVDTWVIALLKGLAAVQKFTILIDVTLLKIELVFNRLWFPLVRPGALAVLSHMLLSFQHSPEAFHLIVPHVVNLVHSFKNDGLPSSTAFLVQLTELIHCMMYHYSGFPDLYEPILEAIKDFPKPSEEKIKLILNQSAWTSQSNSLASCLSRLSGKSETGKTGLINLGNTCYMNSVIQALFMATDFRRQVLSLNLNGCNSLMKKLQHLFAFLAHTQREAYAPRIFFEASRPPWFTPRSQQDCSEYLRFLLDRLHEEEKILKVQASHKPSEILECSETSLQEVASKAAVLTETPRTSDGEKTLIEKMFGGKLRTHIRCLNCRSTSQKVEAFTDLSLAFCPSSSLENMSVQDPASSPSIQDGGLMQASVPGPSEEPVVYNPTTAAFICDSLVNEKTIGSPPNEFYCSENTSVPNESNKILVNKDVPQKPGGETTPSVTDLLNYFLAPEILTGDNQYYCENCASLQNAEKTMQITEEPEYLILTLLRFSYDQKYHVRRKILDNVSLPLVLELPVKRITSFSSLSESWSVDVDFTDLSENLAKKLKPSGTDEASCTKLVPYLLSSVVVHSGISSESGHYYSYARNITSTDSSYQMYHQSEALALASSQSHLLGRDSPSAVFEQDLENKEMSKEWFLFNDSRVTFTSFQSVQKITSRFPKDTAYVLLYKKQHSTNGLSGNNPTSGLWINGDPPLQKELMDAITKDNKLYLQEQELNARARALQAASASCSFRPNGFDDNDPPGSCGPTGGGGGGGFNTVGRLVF
How it was run: as §1

USP39 = target: T3, USP39 (UniProt Q53GS9)
T3 sequence (whole entry): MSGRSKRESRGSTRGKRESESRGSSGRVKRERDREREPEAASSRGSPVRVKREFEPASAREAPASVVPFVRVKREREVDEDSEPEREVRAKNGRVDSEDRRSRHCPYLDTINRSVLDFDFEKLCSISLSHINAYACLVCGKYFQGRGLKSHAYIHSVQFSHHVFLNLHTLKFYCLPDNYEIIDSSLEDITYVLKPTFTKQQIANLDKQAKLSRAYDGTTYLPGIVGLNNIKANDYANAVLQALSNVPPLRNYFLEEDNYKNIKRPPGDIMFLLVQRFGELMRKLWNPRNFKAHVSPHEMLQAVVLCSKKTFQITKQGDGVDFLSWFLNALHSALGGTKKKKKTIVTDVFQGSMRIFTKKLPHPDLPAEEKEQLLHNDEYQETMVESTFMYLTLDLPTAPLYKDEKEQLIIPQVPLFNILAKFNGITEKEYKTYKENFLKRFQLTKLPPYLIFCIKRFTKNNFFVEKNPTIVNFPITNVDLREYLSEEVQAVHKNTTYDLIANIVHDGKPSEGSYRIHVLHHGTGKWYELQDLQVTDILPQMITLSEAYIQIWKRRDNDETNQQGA
How it was run: as §1

USP4 = target: T4, USP4 (UniProt Q13107)
T4 sequence (whole entry): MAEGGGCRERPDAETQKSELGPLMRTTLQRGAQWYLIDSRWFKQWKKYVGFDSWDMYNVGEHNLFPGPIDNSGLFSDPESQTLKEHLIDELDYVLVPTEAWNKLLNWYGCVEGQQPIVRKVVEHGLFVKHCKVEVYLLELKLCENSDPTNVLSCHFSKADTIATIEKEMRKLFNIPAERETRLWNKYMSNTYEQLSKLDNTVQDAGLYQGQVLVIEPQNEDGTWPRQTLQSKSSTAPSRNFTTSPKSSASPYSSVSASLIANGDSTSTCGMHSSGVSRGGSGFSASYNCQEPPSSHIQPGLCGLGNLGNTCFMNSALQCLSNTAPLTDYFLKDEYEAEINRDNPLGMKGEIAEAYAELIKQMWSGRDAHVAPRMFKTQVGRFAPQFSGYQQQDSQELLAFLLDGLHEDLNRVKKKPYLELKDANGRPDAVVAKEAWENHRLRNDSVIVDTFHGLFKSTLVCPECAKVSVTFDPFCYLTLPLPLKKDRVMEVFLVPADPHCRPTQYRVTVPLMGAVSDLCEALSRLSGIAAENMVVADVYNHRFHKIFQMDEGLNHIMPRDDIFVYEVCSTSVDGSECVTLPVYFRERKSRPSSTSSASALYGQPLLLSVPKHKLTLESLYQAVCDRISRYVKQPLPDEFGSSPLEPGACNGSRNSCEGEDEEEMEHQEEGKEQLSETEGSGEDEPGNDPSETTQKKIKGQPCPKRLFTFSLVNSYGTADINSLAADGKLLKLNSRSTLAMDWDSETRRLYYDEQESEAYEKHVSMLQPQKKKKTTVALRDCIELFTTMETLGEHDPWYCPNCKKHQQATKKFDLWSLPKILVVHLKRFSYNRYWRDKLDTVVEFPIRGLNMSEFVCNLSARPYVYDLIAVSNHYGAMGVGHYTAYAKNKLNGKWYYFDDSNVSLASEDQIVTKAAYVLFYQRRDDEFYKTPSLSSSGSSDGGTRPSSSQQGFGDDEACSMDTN
How it was run: as §1

Measured: log2 ratio of Biotin-Ahx-Ub-VS probe labelling

Sequence of USP34 (Q70CQ2 whole entry, the tested form may be a part): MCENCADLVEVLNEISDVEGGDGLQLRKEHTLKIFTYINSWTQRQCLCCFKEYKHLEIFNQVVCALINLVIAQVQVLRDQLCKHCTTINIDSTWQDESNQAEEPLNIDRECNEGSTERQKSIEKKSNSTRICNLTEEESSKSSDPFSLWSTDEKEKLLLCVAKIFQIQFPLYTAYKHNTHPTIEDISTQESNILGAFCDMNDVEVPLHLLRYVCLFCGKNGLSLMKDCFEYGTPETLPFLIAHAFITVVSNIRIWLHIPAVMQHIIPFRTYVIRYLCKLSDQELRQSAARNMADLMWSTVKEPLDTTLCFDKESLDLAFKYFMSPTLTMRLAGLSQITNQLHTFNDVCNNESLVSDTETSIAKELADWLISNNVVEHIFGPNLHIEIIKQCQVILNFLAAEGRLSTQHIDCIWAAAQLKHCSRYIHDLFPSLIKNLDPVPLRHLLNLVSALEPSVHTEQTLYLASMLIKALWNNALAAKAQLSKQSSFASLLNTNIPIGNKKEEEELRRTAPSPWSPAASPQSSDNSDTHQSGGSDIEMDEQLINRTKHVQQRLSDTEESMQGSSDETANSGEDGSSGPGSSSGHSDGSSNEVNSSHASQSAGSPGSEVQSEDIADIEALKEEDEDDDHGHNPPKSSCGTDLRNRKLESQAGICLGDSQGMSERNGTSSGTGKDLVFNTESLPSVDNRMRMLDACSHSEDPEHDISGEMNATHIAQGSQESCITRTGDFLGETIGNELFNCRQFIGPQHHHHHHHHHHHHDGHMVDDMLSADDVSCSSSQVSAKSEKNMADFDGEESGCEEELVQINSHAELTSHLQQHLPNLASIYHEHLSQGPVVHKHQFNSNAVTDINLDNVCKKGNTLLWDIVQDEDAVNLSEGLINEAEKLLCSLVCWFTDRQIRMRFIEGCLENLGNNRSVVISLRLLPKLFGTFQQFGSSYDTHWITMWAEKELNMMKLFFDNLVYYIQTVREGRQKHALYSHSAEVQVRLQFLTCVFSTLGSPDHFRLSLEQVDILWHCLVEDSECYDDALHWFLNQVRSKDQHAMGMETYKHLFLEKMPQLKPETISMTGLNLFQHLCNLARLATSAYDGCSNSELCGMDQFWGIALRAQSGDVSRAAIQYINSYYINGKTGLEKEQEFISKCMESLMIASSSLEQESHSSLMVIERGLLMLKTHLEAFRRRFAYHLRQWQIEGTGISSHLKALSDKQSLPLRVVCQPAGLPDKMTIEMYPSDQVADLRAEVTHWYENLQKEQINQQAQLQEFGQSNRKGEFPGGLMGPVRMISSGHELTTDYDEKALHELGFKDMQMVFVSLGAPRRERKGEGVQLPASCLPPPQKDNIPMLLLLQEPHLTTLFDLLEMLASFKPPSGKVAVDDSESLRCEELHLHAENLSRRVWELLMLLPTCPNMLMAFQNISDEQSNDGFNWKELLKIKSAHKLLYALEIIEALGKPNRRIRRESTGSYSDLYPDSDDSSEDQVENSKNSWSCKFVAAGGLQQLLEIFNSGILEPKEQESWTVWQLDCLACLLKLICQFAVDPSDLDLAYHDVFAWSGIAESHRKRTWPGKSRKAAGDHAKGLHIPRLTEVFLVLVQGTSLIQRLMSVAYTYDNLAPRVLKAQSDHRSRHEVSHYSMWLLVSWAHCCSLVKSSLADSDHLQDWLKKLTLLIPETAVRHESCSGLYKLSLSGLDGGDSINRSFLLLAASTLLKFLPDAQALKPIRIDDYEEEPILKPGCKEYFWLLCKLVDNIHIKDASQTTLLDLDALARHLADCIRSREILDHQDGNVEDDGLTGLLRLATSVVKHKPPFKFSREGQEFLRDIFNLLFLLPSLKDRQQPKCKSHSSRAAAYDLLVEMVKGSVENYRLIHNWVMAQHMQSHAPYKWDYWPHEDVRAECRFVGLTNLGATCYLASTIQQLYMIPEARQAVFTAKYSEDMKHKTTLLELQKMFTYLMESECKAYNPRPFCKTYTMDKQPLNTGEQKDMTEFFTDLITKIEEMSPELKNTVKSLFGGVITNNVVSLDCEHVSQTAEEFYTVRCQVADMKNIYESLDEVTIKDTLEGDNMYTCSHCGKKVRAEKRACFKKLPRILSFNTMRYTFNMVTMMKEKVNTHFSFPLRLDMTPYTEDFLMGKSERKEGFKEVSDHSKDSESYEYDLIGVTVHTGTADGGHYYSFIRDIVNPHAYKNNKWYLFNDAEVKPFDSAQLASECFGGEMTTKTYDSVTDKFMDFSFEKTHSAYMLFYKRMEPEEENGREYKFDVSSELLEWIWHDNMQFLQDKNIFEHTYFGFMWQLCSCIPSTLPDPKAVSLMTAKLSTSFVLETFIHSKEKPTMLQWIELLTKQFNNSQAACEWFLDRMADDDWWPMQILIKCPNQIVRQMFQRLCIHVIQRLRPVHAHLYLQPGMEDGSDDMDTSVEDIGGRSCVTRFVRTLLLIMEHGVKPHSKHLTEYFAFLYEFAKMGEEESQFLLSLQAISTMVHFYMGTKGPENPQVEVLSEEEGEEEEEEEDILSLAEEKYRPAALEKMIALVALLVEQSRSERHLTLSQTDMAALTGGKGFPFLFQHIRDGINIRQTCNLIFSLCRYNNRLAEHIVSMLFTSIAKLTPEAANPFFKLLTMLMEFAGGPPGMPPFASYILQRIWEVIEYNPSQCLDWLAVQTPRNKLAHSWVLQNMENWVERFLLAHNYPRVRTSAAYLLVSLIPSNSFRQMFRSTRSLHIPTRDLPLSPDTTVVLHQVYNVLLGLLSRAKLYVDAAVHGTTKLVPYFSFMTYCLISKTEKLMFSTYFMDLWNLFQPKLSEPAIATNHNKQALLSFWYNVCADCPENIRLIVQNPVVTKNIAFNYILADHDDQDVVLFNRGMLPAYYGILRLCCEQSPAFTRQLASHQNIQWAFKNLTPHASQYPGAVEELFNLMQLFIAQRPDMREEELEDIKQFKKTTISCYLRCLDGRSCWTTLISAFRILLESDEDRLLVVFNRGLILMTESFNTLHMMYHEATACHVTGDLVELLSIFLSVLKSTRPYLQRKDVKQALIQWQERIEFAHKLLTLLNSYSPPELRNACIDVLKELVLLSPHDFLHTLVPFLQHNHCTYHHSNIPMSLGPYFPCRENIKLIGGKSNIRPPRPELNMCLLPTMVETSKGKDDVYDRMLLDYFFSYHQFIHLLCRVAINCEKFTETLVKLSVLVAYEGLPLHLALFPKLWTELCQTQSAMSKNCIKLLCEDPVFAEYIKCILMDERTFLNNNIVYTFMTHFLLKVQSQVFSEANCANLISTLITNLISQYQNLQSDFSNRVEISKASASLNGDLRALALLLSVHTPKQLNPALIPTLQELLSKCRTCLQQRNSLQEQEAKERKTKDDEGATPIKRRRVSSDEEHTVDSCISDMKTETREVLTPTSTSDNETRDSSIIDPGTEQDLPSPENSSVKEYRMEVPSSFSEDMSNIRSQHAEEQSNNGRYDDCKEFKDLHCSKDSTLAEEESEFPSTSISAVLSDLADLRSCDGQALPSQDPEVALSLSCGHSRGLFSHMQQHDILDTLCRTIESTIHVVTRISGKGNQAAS

CCN(Cc1ccc(C#N)cc1F)C(=O)CCl
inactive: USP34 -0.454 | USP36 -0.0792 | USP38 -0.292 | USP39 -0.0856 | USP4 -0.105
